Compound activity from PubChem BioAssay.
PI4K2A block = inhibitors of human PI4K2A | AID 1346378 | purified PI4K2A, ADP-Glo luminescence, 1 h; hits give low values | activity change, negative = inhibition, % at 76.9 µM | Q9BTU6 | 420,000 tested, 0.13% active; in the data active means activity change below about -50%; inconclusive means mostly about -30% to -49%;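 further: -100% = wells without enzyme as full effect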
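PI4K2A activity was measured by ADP-Glo luminescence: enzyme (4 ug/mL stock) and phosphatidylinositol (1.2 mM stock) in Tris pH 7.5/MgCl2/EGTA/Triton X-100 buffer were reacted with ATP (300 microM stock) for one hour at ambient temperature.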
rTrxR1 inhibitor = blocks rat thioredoxin reductase 1. AID 588453. Potency, µM (doses to about 114 µM), for the others: top-dose activity change, negative = inhibition, most hits filed as inhibitors. recombinant rTrxR1, NADPH fluorescence consumption, selenite substrate. O89049. 390,000 tested, 1% active; further: potency means the concentration at half of the fitted maximal effect; nearly all actives have a fitted effect of over 65% in size
Target sequence (O89049 whole entry, looked up): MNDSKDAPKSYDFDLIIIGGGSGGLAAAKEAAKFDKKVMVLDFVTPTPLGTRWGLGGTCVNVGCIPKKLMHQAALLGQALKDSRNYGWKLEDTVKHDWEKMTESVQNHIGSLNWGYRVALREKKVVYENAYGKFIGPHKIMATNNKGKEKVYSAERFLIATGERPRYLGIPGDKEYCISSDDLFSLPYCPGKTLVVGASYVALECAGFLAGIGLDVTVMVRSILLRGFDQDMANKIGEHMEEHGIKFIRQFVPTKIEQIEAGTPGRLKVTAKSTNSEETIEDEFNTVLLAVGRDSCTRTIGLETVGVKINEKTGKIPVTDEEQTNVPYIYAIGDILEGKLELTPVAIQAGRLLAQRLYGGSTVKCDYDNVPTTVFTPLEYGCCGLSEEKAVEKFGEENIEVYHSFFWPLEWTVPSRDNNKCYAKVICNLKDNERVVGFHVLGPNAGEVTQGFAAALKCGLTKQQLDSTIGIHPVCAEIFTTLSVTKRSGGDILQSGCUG
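Rat TrxR1 (90 nM in the dispensed reagent) was pre-reduced with 400 uM NADPH for 5 min at room temperature, then incubated with compound for 15 min. After 400 uM selenite was added, NADPH fluorescence (Ex 340/Em 450 nm) was followed for 8 min.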
TrxR1 substrate = substrates of rat thioredoxin reductase 1 | purified TrxR1 substrate turnover, NADPH consumption readout | Potency, µM (highest dose often 114 µM), without a hit: at the highest dose activity change, negative = substrate turnover | 390,000 tested, 0.01% active; further: potency means the concentration at half of the fitted maximal effect; nearly all actives have a fitted effect of over 50% in size
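Rat TrxR1, dispensed at 90 nM, was prereduced with 400 uM NADPH (final) for 5 min at ~22 deg C, then incubated with compound 15 min before 400 uM selenite. A first-read NADPH fluorescence drop versus no-compound background flagged substrates.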
GALK inh = galactokinase (human) inhibition; P51570; Purified GALK, Kinase-Glo residual ATP luminescence; Potency, µM (top dose mostly 57.5 µM), without a hit: at the highest dose activity change, negative = inhibition, hits mostly inhibitors; 270,000 tested, 0.007% active; AID 1868; further: potency means the concentration at half of the fitted maximal effect
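Quantitative HTS: GALK 5 nM, ATP 35 uM, galactose 100 uM, 1 h room temperature, then luciferase-based ATP detection.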
An asterisk follows results filed as active; ? = inconclusive; . = not tested or not shown; [ ] = another dose, or the depositor's remark. Sampled rows, rich in hits. Any-hit rate of the full collection: about 1.1%. Unless noted, the call rests on the fitted dose curve; in most records, active means well fitted curve in the direction sought with a large enough effect; inconclusive means small, poorly fitted or top-dose-only effect, or another doubt; inactive means no such curve, though single readings can be large; an effect the other way counts as inactive or inconclusive. Unless noted, on the % scale 0 is the no-effect control and ±100 the full control effect.

SMILES	PI4K2A block	rTrxR1 inhibitor	TrxR1 substrate	GALK inh
O=C(COc1ccc(F)cc1)c1c(O)cc(O)cc1O	1.0	7.08µM*	-10.0%	-0.5%
O/N=C1\CCC\C1=C/c1ccco1	4.5	?	4.4%	-3.7%
NC(N)=NS(=O)(=O)c1ccc(NC(=S)NC(=O)/C=C/c2ccccc2)cc1	0.9	33.7%	5.3%	-1.6%
Cc1c(OCC(=O)N2CCC(C(N)=O)CC2)ccc2c3c(c(=O)oc12)CCC3	1.5	-7.0%	54.0%	.
O=C1Nc2cc(S(=O)(=O)N3CCCC3)ccc2N2CCCC12 (stereo not given)	-3.3	50.1µM*	-3.0%	-2.6%
CN1C(=O)c2cc(NS(=O)(=O)c3ccc(F)cc3)ccc2OC[C@H]2O[C@@H](CC(=O)NCC(F)(F)F)CC[C@@H]21	-3.1	.	.	.
Nc1c(Br)cc(Br)c2cccnc12	.	?	2.8%	.
O=Cc1ccc(O)c(O)c1O	-3.3	.	.	.
N=C1/C(=C/c2coc3ccccc3c2=O)C(=O)N=C2SC(c3ccco3)=NN12	-28.0	50.1µM*	-12.9%	-2.5%
Cc1sc2ccccc2[n+]1CCC[n+]1c(C)sc2ccccc21	.	222.2%	-5.3%	.
COc1c(C)c2c(c(O)c1C/C=C(\C)CCC(=O)OCCN1CCOCC1)C(=O)OC2	-0.9	.	.	.
O=C1C=CC(=O)c2c(O)c(N3CCN(CCO)CC3)c(Cl)c(O)c21	-56.6*	17.8%	56.2µM*	.
COc1ccc(N=N/C(=C\O)C(=O)c2cccs2)cc1	-0.9	3.4%[57.1 µM]	-4.2%[57.1 µM]	0.7%
COc1ccc(-c2cc3nc4n(c(=O)c3s2)CCC4)cc1	-12.4	-35.8%	378.1%	0.2%
CCOC(=O)CC[C@H]1CC[C@]2(CCCN(C(=O)c3ccc4ccccc4n3)C2)O1	3.5	.	.	.
Cc1ccc(S(=O)(=O)N2CCCCC2)cc1NC(=O)Cn1cnnn1	5.1	-8.3%	-7.1%	-1.3%
CC(C)(C)NCC(O)COc1nsnc1N1CCOCC1 (stereo not given)	.	-3.8%	.	.
Cc1ccc(S(=O)(=O)N2CCN(c3nc(-c4ccncc4)nc4ccccc34)CC2)cc1	.	44.7µM*	4.5%	.
CCCCCCCNC(=O)C1(CC2CC(c3ccccc3)=NO2)CCNCC1 (stereo not given)	1.8	?	5.5%	.
O=[N+]([O-])c1ccc(SNc2ccccc2)c([N+](=O)[O-])c1	8.1	15.9%[11.4 µM]	6.3%[11.4 µM]	.
CC(Oc1ccccc1)C(=O)N[C@@H]1C(=O)N2C(C(=O)O)C(C)(C)S[C@H]12 (stereo not given in full)	.	3.0%	-4.6%	.
Cc1cccc(CS(=O)(=O)c2ncc(Cl)c(C(=O)NCc3ccccc3)n2)c1	9.6	6.31µM*	-2.4%	-5.5%
Cc1ccc(-c2nc(CS(=O)(=O)CC(=O)NC3CCCCCC3)c(C)o2)cc1	2.6	79.4µM*	7.3%	11.3%
O=C(c1ccc2c(=O)n(CCc3ccccc3)c(=O)[nH]c2c1)N1CCN(C(=O)c2ccco2)CC1	.	1.5%	4.1%	.
O=C(CCl)Nc1cccc2ncccc12	-2.1	50.1µM*	-4.4%	0.6%
SMILES	PI4K2A block	rTrxR1 inhibitor	TrxR1 substrate	GALK inh
O=[N+]([O-])C(=C1Nc2ccccc2N1)C(Cl)=C(Cl)Cl	-5.4	11.2µM*	-6.2%	3.3%
COc1cc([N+](=O)[O-])ccc1-c1ccc(/C=C2\C(=O)ON=C2c2ccccc2)o1	-6.7	7.94µM*	-7.9%	.
COc1ccc2c(c1)CCc1c(C(=O)NCCCn3ccnc3)noc1-2	1.5	15.8µM*	1.7%	0.0%
O=C1Cc2ccccc2C(=O)N1Nc1ccccc1	-0.1	50.1µM*	-7.4%	.
CC1CC(C)(C)Nc2ccc(N=O)cc21 (stereo not given)	3.1	0.891µM*	-3.6%[57.1 µM]	6.3%
COc1ccc(OCCCN2CCCCCC2)cc1	1.4	6.0%[57.1 µM]	12.0%[57.1 µM]	-0.4%
N#CCc1ccc(NC(=O)/C=C/c2ccc([N+](=O)[O-])o2)cc1	-12.6	15.8µM*	-9.5%	8.5%
COc1ccccc1-c1nc(S(=O)(=O)c2ccc(Cl)cc2)c(N(C)C)o1	0.2	?	5.5%[57.1 µM]	-2.6%
COc1ccc2nc(Cl)cc(Cl)c2c1	1.2	27.0%	10.8%	-1.4%
O=S(=O)(O)c1cc(Cl)cc(N=Nc2ccc(O)cc2O)c1O	-18.0	-29.4%	-29.7%	.
Cc1ccc(NC(=O)CN2C(=O)COc3ccc(S(=O)(=O)N4CCOCC4)cc32)c(Cl)c1	0.5	23.1%	6.7%	.
CC(C)COC(=O)N(C)C[C@H]1OCc2cn(nn2)CCCC(=O)N([C@H](C)CO)C[C@@H]1C	-0.5	.	.	.
O=C1/C(=C\c2ccc(Cl)cc2)CCC1CNc1ccc(Cl)cc1 (stereo not given)	29.9	7.94µM*	1.8%	.
Nc1c(C(=O)Nc2ccccc2)sc2nc(-c3ccco3)ccc12	-7.3	3.98µM*	15.2%	-0.9%
Cc1c(C(=O)NCc2cccc(Br)c2)oc2ccc3c(c12)C(=O)CC(C)(C)O3	-3.7	29.9%	1.9%	.
CC(C)(C)n1ncc2c(=O)n(Cc3ccc(C(F)(F)F)cc3)cnc21	.	-17.5%	-6.8%	.
O=C(COC(=O)/C=C/c1ccco1)NCc1ccc(Cl)cc1	1.7	79.4µM*	-2.6%	.
COc1ccc(-n2nc(C(=O)NCC(=O)NCc3ccc(F)cc3)c3ccccc3c2=O)cc1	5.5	-54.8%	62.4%	-1.4%
CC(C)(C)c1onc(OCP(=O)(O)O)c1CC(N)C(=O)O (stereo not given)	-0.1	4.8%[57.1 µM]	3.7%[57.1 µM]	.
Cc1ccccc1CN1[C@H](C)[C@H](c2ccccc2)OCCS1(=O)=O	.	26.6%	5.9%	.
Cc1ccc(N2NC(=O)/C(=C\c3cc4c(cc3[N+](=O)[O-])OCO4)C2=O)cc1C	-4.0	17.8µM*	6.0%	.
O=C(/C=C/c1ccco1)Nc1nc(-c2ccccn2)cs1	?	14.1µM*	9.1%[0.0914 µM]	5.2%
CC(=O)c1ccc(NC(=S)Nc2cccc3cnccc23)cc1	-11.4	22.4µM*	-8.3%	?
Cc1cc(SCC(=O)Nc2nsc(-c3ccc(C(C)(C)C)cc3)n2)nc2ccccc12	1.0	28.8%	16.3%	.
O=[N+]([O-])c1ccc(/C=N/NS(=O)(=O)c2ccc(Cl)cc2)o1	-8.8	14.1µM*	-4.9%	-1.0%
SMILES	PI4K2A block	rTrxR1 inhibitor	TrxR1 substrate	GALK inh
O=c1oc(Nc2ccc(F)cc2)nc2ccccc12	-57.4*	36.9%[57.1 µM]	18.2%[57.1 µM]	-1.4%
O/N=C(/CBr)c1ccc2ccccc2c1	.	25.1µM*	11.1%[0.0914 µM]	.
COc1cccc2cc(C(=O)C3=C(O)C(=O)N(c4cc(C)on4)C3c3cccs3)oc12 (stereo not given)	-1.8	50.1µM*	-17.1%	-11.6%
Cc1nn(-c2ccc(Cl)cc2)c2[nH]c(=O)c(CNCc3ccc4c(c3)OCO4)cc12	1.2	22.4µM*	-1.9%	1.3%
CCN(C(=O)COC(=O)/C=C/c1ccc(F)cc1)C1CCCCC1	-6.3	3.6%	-2.9%	.
CC(=O)N1N=C(c2c(-c3ccccc3)c3cc(C)ccc3[nH]c2=O)CC1c1ccco1 (stereo not given)	3.9	-25.8%	-0.1%	1.8%
